In PubChem BioAssay (NCATS) one finds activity change, negative = inhibition, Potency and activity, negative = inhibition data, which are given here for 17 molecules.

Values joined by “and” are separate entries in the source; they are usually repeats but may differ in a detail not shown here. Equal values may be shown once. Unmarked numbers belong to inactive results. Inconclusive results are not listed. Active and inactive are the calls of the source. Unless noted, calls follow the shape of the dose curve; as a rule, active = well fitted curve in either direction with a large enough effect (not every such curve was filed as active); inconclusive = small, poorly fitted or top-dose-only effect, or another doubt; inactive = flat fitted curve, though single readings scatter.

A short description of assay [1]: AP1 Signaling Pathway (AID 357).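 Also: ME-180 reporter cells stimulated with EGF at its EC50 level; % is scaled to controls: 0 for no effect and ±100 for the full control effect.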 The note with it: ME-180 AP-1-bla reporter, EGF-induced, beta-lactamase ratio, 5 h; at 7.69 µM (top of the series) unless noted. In outline:
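Beta-lactamase reporter under AP-1 response element, ME-180 background. Stimulus: EC50 EGF. Compound exposure 5 h, 37 °C. Detection: CCF4, 2.5 h RT, 460/530 nm. Values: AC50 from titration.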

Assay [2] has as its target Cytochrome P450 1A2 (Homo sapiens) (UniProt P05177). The experiment in a line: p450-cyp1a2 (AID 410; calls by dose curve; also: potency is read from the fitted curve at half-maximal effect;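 as to activity change, negative = inhibition: -100% = full effect of reference inhibitor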). In outline:
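20nM CYP1A2, 100uM Luciferin-ME (=Km), 100mM KPO4; cpd 10 min RT; +NADPH regen, 60 min RT; stop/detect 20 min; luminescence. Normalized to furafylline 57 uM = full inhibition.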

The nature of assay [3]: NFAT Signaling Pathway (AID 444).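 Also: carbachol stimulus at about its EC50 of 1 µM final; % is scaled to controls: 0 for no effect and ±100 for the full control effect.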 Conditions: Jurkat NFAT-bla M1, carbachol, beta-lactamase ratio, 5 h; at 7.69 µM (top of the series) unless noted. In outline: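 Jurkat cells with NFAT-driven β-lactamase reporter and co-expressed M1 receptor, stimulated with carbachol (final 1 uM, ~EC50), compound titration, 5 h at 37 °C. CCF4 loaded 1 h at RT; 460/530 nm ratio gave %activity and AC50.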

The target in assay [4] is Glucocorticoid receptor (Homo sapiens) (UniProt P04150). Briefly: GR-GFP Redistribution (AID 450;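 active = compounds whose dose series gives a full or clear partial fitted curve of increased nuclear translocation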; also: potency is read from the fitted curve at half-maximal effect). Conditions: U2OS GR-GFP nuclear translocation, laser cytometry, 2 h.
For assay [5] the target is unchanged. The experiment in a line: GR-EFC Redistribution (AID 451; calls by dose curve; also: potency is read from the fitted curve at half-maximal effect). Conditions: CHO-K1 GR-EFC translocation, beta-gal luminescence, 2 h. The essentials: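 CHO-K1 cells expressing nuclear EA and GR-ED fragments of b-gal; compounds titrated up to 46 uM final, 2 h at 37 C. GR nuclear translocation read as complemented b-gal luminescence after 1 h RT detection.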
Assay [6] addresses Mitogen-activated protein kinase 10 (Mus musculus) (UniProt Q61831). The experiment in a line: JNK3 AlphaScreen Assay (AID 530).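 Also: kinase came from lysate of stimulated human HepG2 cells; signal reports phosphorylation of biotinylated GST-cJun 1-79 at Ser73 with 10 µM ATP; % is scaled to controls: 0 for no effect and ±100 for the full control effect.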 In outline: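 HepG2 lysate (IL-1b/TNFa pre-activated) + biotin-GST-cJun 1-79 + anti-pSer73 cJun; cpd titration, 15 min RT; ATP 10 uM start; Tris pH 7.6, MgCl2, DTT, vanadate; beads in EDTA buffer; AlphaScreen.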
On the technique in general: Alpha assays give light when donor and acceptor beads are brought close together.

The target in assay [7] is 3',5'-cyclic-AMP phosphodiesterase 4B (Homo sapiens) (UniProt Q07343). Briefly: qHTS Assay for Inhibitors of PDE-IV (AID 607; active = well fitted activation curve with a large enough effect in the main read-out, with a control signal flat, not every such curve was filed as active; also: % of control where 0% means no effect). The essentials:
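Cell-based read-out of cAMP via a modified cyclic nucleotide-gated channel and membrane potential dye (535/590 nm) in HEK293 cells expressing PDE4 endogenously. Compounds tested up to 22.9 uM final; 100 uM RO 20-1724 reference.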
On the technique in general: qHTS replaces the single test concentration by a dilution series.

Assay [8] in a line: Stat Signaling Pathway (AID 446).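 Also: ME-180 cervical cancer cells given 40 pM IL-6 alongside compound; SIE-controlled beta-lactamase reporter measured as 460/530 nm FRET emission ratio; % is scaled to controls: 0 for no effect and ±100 for the full control effect.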 The note with it: ME-180 (cervical carcinoma) SIE beta-lactamase reporter, IL-6 stimulated, 5 h; at 7.69 µM (top of the series) unless noted. The essentials: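 FRET read-out (405 nm excitation, 460/530 nm emission) of a beta-lactamase reporter under a STAT-inducible element in ME-180 cervical carcinoma cells. Cells with compound receive 40 pM IL-6 for 5 h. Values are normalised to AC90 stimulation and AC90 JAK-inhibitor controls.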

Sequence of 3',5'-cyclic-AMP phosphodiesterase 4B (Homo sapiens) (Q07343 whole entry, looked up): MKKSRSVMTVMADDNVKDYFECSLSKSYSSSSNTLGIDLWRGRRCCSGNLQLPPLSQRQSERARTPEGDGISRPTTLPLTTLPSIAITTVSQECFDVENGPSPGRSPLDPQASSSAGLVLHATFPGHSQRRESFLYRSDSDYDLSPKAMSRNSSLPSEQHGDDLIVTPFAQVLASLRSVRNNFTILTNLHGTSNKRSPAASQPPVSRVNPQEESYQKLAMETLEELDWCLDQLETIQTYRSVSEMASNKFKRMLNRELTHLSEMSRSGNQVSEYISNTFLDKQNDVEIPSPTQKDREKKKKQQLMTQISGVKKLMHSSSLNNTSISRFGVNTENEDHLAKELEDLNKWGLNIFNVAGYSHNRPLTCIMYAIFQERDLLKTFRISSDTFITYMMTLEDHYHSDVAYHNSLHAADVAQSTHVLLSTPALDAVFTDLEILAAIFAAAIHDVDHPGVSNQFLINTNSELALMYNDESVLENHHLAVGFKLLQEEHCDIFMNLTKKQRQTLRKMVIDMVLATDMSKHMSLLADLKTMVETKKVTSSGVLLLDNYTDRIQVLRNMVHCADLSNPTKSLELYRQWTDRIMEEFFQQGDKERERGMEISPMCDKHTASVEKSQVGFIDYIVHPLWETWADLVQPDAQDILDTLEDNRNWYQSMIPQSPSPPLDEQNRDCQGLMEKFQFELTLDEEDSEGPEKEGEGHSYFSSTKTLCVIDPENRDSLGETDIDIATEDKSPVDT
Sequence of Cytochrome P450 1A2 (Homo sapiens) (P05177 whole entry, looked up): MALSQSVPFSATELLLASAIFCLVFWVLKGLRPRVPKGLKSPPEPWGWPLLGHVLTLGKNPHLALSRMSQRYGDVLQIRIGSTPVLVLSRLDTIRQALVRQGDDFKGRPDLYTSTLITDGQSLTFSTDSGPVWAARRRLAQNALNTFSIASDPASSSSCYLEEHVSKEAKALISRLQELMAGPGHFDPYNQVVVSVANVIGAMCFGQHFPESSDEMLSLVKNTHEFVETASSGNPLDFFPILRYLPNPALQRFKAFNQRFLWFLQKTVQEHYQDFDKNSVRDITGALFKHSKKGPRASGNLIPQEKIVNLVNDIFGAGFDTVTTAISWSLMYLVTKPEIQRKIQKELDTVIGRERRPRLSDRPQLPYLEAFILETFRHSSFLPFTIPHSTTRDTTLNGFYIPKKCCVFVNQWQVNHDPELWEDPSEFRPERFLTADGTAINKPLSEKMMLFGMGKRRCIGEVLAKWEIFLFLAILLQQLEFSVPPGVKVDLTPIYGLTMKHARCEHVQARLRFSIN
Sequence of Glucocorticoid receptor (Homo sapiens) (P04150 whole entry, looked up, the tested form may be a part): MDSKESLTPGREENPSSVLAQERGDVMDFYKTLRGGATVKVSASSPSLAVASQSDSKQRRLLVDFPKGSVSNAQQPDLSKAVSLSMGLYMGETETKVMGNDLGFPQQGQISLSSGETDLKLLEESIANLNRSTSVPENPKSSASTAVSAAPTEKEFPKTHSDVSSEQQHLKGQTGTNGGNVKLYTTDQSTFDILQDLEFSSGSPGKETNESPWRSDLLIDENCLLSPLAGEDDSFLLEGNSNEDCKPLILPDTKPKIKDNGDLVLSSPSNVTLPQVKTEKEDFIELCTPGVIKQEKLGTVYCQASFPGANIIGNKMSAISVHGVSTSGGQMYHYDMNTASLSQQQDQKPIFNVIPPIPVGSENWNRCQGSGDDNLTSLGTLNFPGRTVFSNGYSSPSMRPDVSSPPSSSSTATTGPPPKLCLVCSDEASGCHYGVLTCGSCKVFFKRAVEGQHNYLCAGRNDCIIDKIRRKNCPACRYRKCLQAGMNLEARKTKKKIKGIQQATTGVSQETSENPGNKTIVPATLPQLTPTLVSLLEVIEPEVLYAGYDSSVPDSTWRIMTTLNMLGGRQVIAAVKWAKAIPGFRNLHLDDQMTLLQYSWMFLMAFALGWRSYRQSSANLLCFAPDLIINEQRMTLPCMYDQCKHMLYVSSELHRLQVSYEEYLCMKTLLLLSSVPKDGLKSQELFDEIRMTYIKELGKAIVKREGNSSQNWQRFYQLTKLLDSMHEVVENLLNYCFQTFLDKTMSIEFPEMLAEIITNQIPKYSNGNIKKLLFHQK

Regarding `CCCC[S@@](=N)(=O)CC[C@@H](N)C(=O)O`, the activity change, negative = inhibition was 3.63% [at 38 µM] and -2.23% [at 38 µM] in assay [1]; -1.5% [at 38 µM] and 5.43% [at 38 µM] in assay [3]. Further, the Potency result in assay [2], in assay [6] and in assay [7] was “inactive” in each case. Moreover, the Potency in assay [4] and in assay [5] was greater than 46 µM in each case.
On to `CCN(CC)[C@@H](C)C(=O)N1c2ccccc2Sc2ccccc21`, for which the activity change, negative = inhibition was 14.4% [at 38 µM] in assay [1] and -74.6% [at 38 µM] (active) in assay [3]. In addition, the Potency result in assay [2], in assay [6] and in assay [7] was “inactive” in each case. In addition, the Potency in assay [4] and in assay [5] was greater than 46 µM in each case.
Consider `C=C(C)[C@@H]1CC=C(C(=O)O)CC1`, for which the activity change, negative = inhibition in assay [1] is 3.75% [at 38 µM]; in assay [3] it was -3.51% [at 38 µM]. Further, the Potency result in assay [2], in assay [6] and in assay [7] was “inactive” each time. The Potency in assay [4] and in assay [5] was greater than 46 µM in each case.
Consider `O=c1[nH]c(=O)n([C@H]2C[C@H](O)[C@H](CO)O2)cc1Br`, for which the activity change, negative = inhibition in assay [1] was 14.9% [at 38 µM]; in assay [3], 2.6% [at 38 µM]. For the same molecule, the Potency entry in assay [2], in assay [6] and in assay [7] was “inactive” throughout. For the same molecule, in assay [8], the activity, negative = inhibition was 4.48% [at 38 µM].
Turning to `COc1c2c(nc3ccccc13)O[C@@H]([C@@](C)(O)CO)C2`, the activity change, negative = inhibition is -14.5% [at 38 µM] in assay [1] and -2.6% [at 38 µM] in assay [3]. Also, the Potency was 15.8 µM (active) in assay [2], greater than 46 µM in assay [4] and greater than 46 µM in assay [5]. Further, in assay [6], the Potency entry is “inactive”.
Consider `CS(=O)(=O)Nc1ccc(Nc2c3ccccc3nc3ccccc23)cc1`, for which the activity change, negative = inhibition in assay [1] was 0.883%. Besides, the Potency is 3.98 µM (active) in assay [2], greater than 46 µM in assay [4] and greater than 9.22 µM in assay [5]. Besides, the activity, negative = inhibition in assay [8] is 25.9%. In addition, the Potency entry in assay [6] and in assay [7] was “inactive” each time.
For the molecule `Nc1nc(Cl)nc2c1ncn2[C@@H]1O[C@@H](COP(=O)(O)OP(=O)(O)OP(=O)(O)O)[C@@H](O)[C@H]1O`, the figures for the activity change, negative = inhibition in assay [1] and in assay [3] were 18.9% [at 38 µM] and 9.46% [at 38 µM], respectively. Moreover, the Potency entry in assay [2], in assay [6] and in assay [7] was “inactive” throughout. The Potency in assay [4] and in assay [5] was greater than 46 µM in each case.
For the molecule `Cc1cn([C@H]2C=C[C@H](CO)O2)c(=O)[nH]c1=O`, the activity change, negative = inhibition was 11.1% [at 38 µM] in assay [1] and 4.45% [at 38 µM] in assay [3]. The Potency entry in assay [2] and in assay [7] was “inactive” each time. For the same molecule, in assay [8], the activity, negative = inhibition is 23.6% [at 38 µM].
Consider `C#C[C@@]1(O)CC[C@H]2[C@H]3CCC4=Cc5oncc5C[C@]4(C)[C@@H]3CC[C@@]21C`, for which the activity change, negative = inhibition in assay [1] is -22.8% [at 38 µM]. For the same molecule, the Potency in assay [2] is 12.6 µM (active); in assay [4], greater than 46 µM; in assay [5], greater than 46 µM. The activity, negative = inhibition in assay [8] is 6.25% [at 38 µM]. Further, the Potency result in assay [6] is “inactive”.
Consider `CC(=O)[C@@H]1CC[C@@H]2[C@@H]3CC=C4C[C@H](OS(=O)(=O)O)CC[C@@]4(C)[C@H]3CC[C@]21C`, for which the activity change, negative = inhibition in assay [1] was 12.4% [at 38 µM]; in assay [3] it was 1.64% [at 38 µM]. Also, the Potency result in assay [2], in assay [6] and in assay [7] was “inactive” in each case. Further, the Potency in assay [4] and in assay [5] was greater than 46 µM each time.
Regarding `C=C(NC(=O)C(=C)NC(=O)c1csc(C2=N[C@@H]3c4csc(n4)[C@@H]4NC(=O)c5csc(n5)[C@@H]([C@](C)(O)[C@H](C)O)NC(=O)[C@@H]5CSC(=N5)/C(=C/C)NC(=O)[C@@H]([C@H](C)O)NC(=O)c5csc(n5)[C@]3(CC2)NC(=O)[C@@H](C)NC(=O)C(=C)NC(=O)[C@@H](C)NC(=O)[C@@H]([C@@H](C)CC)N[C@H]2C=Cc3c([C@H](C)O)cc(nc3[C@@H]2O)C(=O)O[C@H]4C)n1)C(N)=O`, the activity change, negative = inhibition in assay [1] is -15.7% [at 17.2 µM]. Also, the Potency result in assay [2], in assay [6] and in assay [7] was “inactive” in each case. In addition, the activity, negative = inhibition in assay [8] is -4.53% [at 17.2 µM]. The Potency in assay [4] and in assay [5] was greater than 20.6 µM throughout.
`OC[C@@H]1O[C@@H](n2cnc3c(NC4CCCCC4)ncnc32)[C@@H](O)[C@H]1O`: the activity change, negative = inhibition is -12.8% [at 38 µM] in assay [1] and 1.85% [at 38 µM] in assay [3]. For the same molecule, the Potency entry in assay [2] and in assay [7] was “inactive” each time. Further, the Potency in assay [4] and in assay [5] was greater than 46 µM throughout.
`CCCCCCCCCCCCCCCC(=O)NC[C@@H](COP(=O)([O-])OCC[N+](C)(C)C)OCC`: the activity change, negative = inhibition in assay [1] is -23.3% [at 38 µM]; in assay [3], 16.7% [at 38 µM] (active). Besides, the Potency entry in assay [2], in assay [6] and in assay [7] was “inactive” in each case. Also, the Potency in assay [4] and in assay [5] was greater than 46 µM throughout.
As for `CC[C@H](C)[C@@H]1O[C@]2(CC[C@@H]1C)C[C@H]1C[C@H](CC=C(C)[C@@H](O[C@H]3C[C@H](OC)[C@H](O[C@H]4C[C@H](OC)[C@H](O)[C@H](C)O4)[C@H](C)O3)[C@@H](C)C=CC=C3CO[C@@H]4[C@@H](O)C(C)=C[C@H](C(=O)O1)[C@@]34O)O2`, the activity change, negative = inhibition in assay [1] is -14% [at 38 µM]; in assay [3], -10.6% [at 38 µM]. Moreover, the Potency entry in assay [2] and in assay [7] was “inactive” in each case. In addition, the Potency in assay [4] and in assay [5] was greater than 46 µM throughout.
`C[C@@H]1C[C@@H]2[C@H]3CCC4=CC(=O)C=C[C@]4(C)[C@]3(Cl)[C@@H](O)C[C@@]2(C)[C@@]1(O)C(=O)CO`: the activity change, negative = inhibition in assay [1] was 12.5% [at 38 µM]; in assay [3] it was 6.53% [at 38 µM]. In addition, the Potency entry in assay [2], in assay [6] and in assay [7] was “inactive” in each case. The activity, negative = inhibition in assay [8] is 3.18% [at 38 µM].
In the case of `O=S(=O)(NCCNC/C=C\c1ccc(Br)cc1)c1cccc2cnccc12`, the activity change, negative = inhibition in assay [1] was 2.61% [at 38 µM]; in assay [3] it was -7.5% [at 38 µM]. Further, the figures for the Potency in assay [2], in assay [4] and in assay [5] were 2 µM (active), greater than 46 µM and greater than 46 µM, respectively. Moreover, the Potency entry in assay [6] is “inactive”.
Regarding `CN1[C@@H]2CC[C@H]1CC(NC(=O)c1nn(C)c3ccccc13)C2` (stereo not given in full), the activity change, negative = inhibition in assay [1] is -1.02% [at 38 µM]; in assay [3], -9.68% [at 38 µM]. The Potency entry in assay [2], in assay [6] and in assay [7] was “inactive” each time. Further, the Potency in assay [4] and in assay [5] was greater than 46 µM in each case.
